PPC-1+TRAIL kill – compounds killing PPC-1 cancer cells with TRAIL present, primary screen, TRAIL potentiator project, ATPLite luminescence, uHTS. PPC-1 cells + TRAIL, ATPLite viability luminescence. hit rate 0.41% among 220,000. cell killing (% activity), % at 4 µM or 5 µM;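 active = cell killing above 50% in the first pass at 4 µM, then a duplicate retest at 5 µM averaging 50% or more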;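 also: plate controls were cells with TRAIL plus DMSO for no effect and medium-only wells lacking cells for full effect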
SENP8 block-1 – human SENP8 protease inhibitors, primary screen, biochemical, fluorescence, Nedd8 protein substrate, uHTS | Sentrin-specific protease 8 (Homo sapiens), Q96LD8 | recombinant SENP8 | inhibition, % at 20 µM | hit rate 0.64% among 360,000 | AID 602440, 2012; in the data active = inhibition mostly above about 40%, no sharp cut-off; inactive = mostly below about 27%
SENP8 block-2 – SENP8 protease inhibitors, primary screen, biochemical, luminescence; purified SENP8, Z-RLRGG-aminoluciferin cleavage; hit rate 1.2% among 330,000; inhibition, % at 10 µM; Sentrin-specific protease 8 (Homo sapiens), Q96LD8; in the data active = inhibition above about 50%
TRAIL sens C8 – viability loss with TRAIL in NB7+C8 cells, primary screen, TRAIL sensitizer project, cell-based, ATPlite luminescence. inhibition (viability loss, TRAIL sensitization), % at 10 µM. hit rate 1% among 360,000. AID 624354, 2012;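 active = compounds causing at least 50% loss of cell viability in the single-dose screen, relative to plate controls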
SENP7 inh – SENP7 protease inhibitors, primary screen, biochemical, luminescence, uHTS; Sentrin-specific protease 7 (Homo sapiens), Q9BQF6; recombinant SENP7, Z-RLRGG-aminoluciferin luminescence, 40 min; inhibition, % at 5 µM; hit rate 1.5% among 330,000; AID 434973, 2010;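 active = inhibition above about 50% at the single test dose, limit read from the data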;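 also: plate controls were DMSO with enzyme for no effect and no enzyme buffer wells for full effect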
SENP6 block – SENP6 protease inhibitors, primary screen, biochemical, luminescence, uHTS. Recombinant SENP6 catalytic domain, aminoluciferin luminescence. inhibition, % at 10 µM. hit rate 1.8% among 330,000. Sentrin-specific protease 6 (Homo sapiens), Q9GZR1;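 active = inhibition above about 50% at the single tested dose, limit read from the data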;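 also: plate controls were DMSO wells with enzyme for no effect and DMSO wells lacking enzyme for full effect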
Target sequence (Q9GZR1 628-1112 limits assumed): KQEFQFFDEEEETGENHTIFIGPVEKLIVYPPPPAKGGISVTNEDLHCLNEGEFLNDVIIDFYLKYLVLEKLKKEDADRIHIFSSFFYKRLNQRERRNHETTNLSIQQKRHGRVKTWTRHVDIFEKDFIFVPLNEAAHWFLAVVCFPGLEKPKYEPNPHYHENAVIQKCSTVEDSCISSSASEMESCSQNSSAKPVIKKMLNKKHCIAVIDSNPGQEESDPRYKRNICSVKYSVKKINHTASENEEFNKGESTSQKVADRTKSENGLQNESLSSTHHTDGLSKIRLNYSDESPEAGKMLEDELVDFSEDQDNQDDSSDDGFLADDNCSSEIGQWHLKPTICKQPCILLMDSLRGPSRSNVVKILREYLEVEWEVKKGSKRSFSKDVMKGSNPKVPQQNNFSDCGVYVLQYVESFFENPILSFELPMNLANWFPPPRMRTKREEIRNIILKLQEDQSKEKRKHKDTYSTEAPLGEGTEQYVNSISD
SENP8 inh conf – human SENP8 protease inhibitors, confirmation, biochemical, Nedd8 protein substrate, single concentration | purified SENP8, Nedd8-AMC/pro-Nedd8 cleavage fluorescence, 30 min | hit rate 15% among 1,400 | shares compounds with SENP8 block-1 | inhibition, % at 25 µM | AID 624319, 2012; in the data active = inhibition mostly above about 39%, no sharp cut-off; inactive = mostly below about 34%
Numbers without * were called inactive. Compounds with a hit are over-represented: about 3% of the library has one in this group of screens.

For CC1=NN(c2ccccc2C)C(=O)C1 the results were SENP8 block-1 51.0*, TRAIL sens C8 8.0 and SENP8 inh conf 21.6.
For NC(=O)c1c(NC(=O)c2ccccc2)sc2c1CCN(Cc1ccccc1)C2 the results were SENP8 block-1 -402.0, SENP8 block-2 1.8, TRAIL sens C8 1.6, SENP7 inh -0.1 and SENP6 block -8.4.
Screening OC(c1ccccc1)c1nc(-c2cc3ccccc3o2)cs1 (stereo unspecified) returned SENP8 block-1 -13.5 and TRAIL sens C8 9.5.
O=C(Nc1ccc(NC(=O)c2ccco2)cc1)c1ccc2c(c1)OCCO2 was read as PPC-1+TRAIL kill -1.9, SENP8 block-1 6.6, SENP8 block-2 2.0, TRAIL sens C8 5.7, SENP7 inh -3.4 and SENP6 block 11.4.
CC(C)[C@@H](C(=O)NCC1CCCO1)N1C(=O)N2CCc3c([nH]c4ccccc34)[C@@]2(C)C1=O (stereo partly specified) was read as SENP8 block-1 50.9*, SENP8 block-2 -10.0, TRAIL sens C8 -12.2, SENP7 inh -19.8, SENP6 block -7.7 and SENP8 inh conf 12.9.
Screening CCc1ccc(/C=C2/SC(=S)N(CCC(=O)NCCCN3CCOCC3)C2=O)cc1 returned SENP8 block-1 19.0, SENP8 block-2 -9.6, TRAIL sens C8 25.3, SENP7 inh -4.9 and SENP6 block -7.2.
`COc1ccc(C(=O)c2sc(Nc3ccccc3)c(C(=O)Nc3ccc(OC)c(OC)c3)c2N)cc1` gave PPC-1+TRAIL kill -1.9, SENP8 block-1 50.0*, SENP8 block-2 -3.3, TRAIL sens C8 -10.9, SENP7 inh 1.5, SENP6 block 2.1 and SENP8 inh conf 10.8.
`C=CCN1C=CC(=C/C=C(/C#N)C(=O)OCC)C=C1` gave PPC-1+TRAIL kill 43.2, SENP8 block-1 61.1*, SENP8 block-2 -11.7, TRAIL sens C8 49.1*, SENP7 inh -8.6, SENP6 block -31.0 and SENP8 inh conf 28.7.
`CS(=O)(=O)c1ccc(C(=O)Nc2cccc(-c3nc4ccccc4[nH]3)c2)cc1` gave SENP8 block-1 1.6, SENP8 block-2 15.9, TRAIL sens C8 12.3, SENP7 inh -0.4 and SENP6 block 15.6.
CCOC(=O)C1CCN(S(=O)(=O)c2ccc(OC)c(C(=O)N3CCCCC3)c2)CC1 was read as SENP8 block-1 8.9, SENP8 block-2 -6.3, TRAIL sens C8 -11.5, SENP7 inh -8.8 and SENP6 block -17.5.
Cc1ccc(SCc2nnc(NC(=O)c3ccccc3)s2)cc1 was read as PPC-1+TRAIL kill -13.1, SENP8 block-1 40.2*, SENP8 block-2 1.5, TRAIL sens C8 2.1, SENP7 inh 9.0, SENP6 block 3.2 and SENP8 inh conf 12.0.
`Cc1ccc(N2C(=O)[C@@H]3[C@H](C2=O)C2c4ccccc4C=CN2[C@@H]3C(=O)c2ccco2)cc1` (stereo partly specified) gave PPC-1+TRAIL kill -0.8, SENP8 block-1 48.7*, TRAIL sens C8 -6.5 and SENP8 inh conf 89.2*.
Screening CCOc1ccc(N(CC(=O)NCc2ccccc2)S(C)(=O)=O)cc1 returned PPC-1+TRAIL kill -16.8, SENP8 block-1 48.1*, SENP8 block-2 2.4, TRAIL sens C8 -15.0, SENP7 inh 11.0, SENP6 block -11.0 and SENP8 inh conf 27.6.
For Cc1ccc(S(=O)(=O)N2C[C@H]3[C@H]4C(=O)N(c5ccccc5)C(=O)[C@H]4CC(=O)[C@H]3[C@@H]2c2ccccc2F)cc1 the results were SENP8 block-1 49.7*, TRAIL sens C8 -8.2 and SENP8 inh conf 22.9.
O=S(=O)(c1ccc2nc(Nc3ccccc3)ccc2c1)N1CCCCC1 was read as SENP8 block-1 -376.5, SENP8 block-2 2.4, TRAIL sens C8 37.3, SENP7 inh 9.9 and SENP6 block -5.9.
For O=C1CC(NS(=O)(=O)c2cccs2)CN1c1ccccc1 (stereo unspecified) the results were SENP8 block-1 2.9, SENP8 block-2 -14.0, TRAIL sens C8 -8.4, SENP7 inh 11.2 and SENP6 block -16.7.
`O=C(c1ccccc1C(=O)N1CCN(c2ccccc2)CC1)N1CCN(c2ccccc2)CC1` gave PPC-1+TRAIL kill 12.9, SENP8 block-1 49.2*, SENP8 block-2 4.0, TRAIL sens C8 -3.2, SENP7 inh 3.7, SENP6 block 9.9 and SENP8 inh conf 17.8.
For Cc1ccc(NC(=O)c2cnccn2)cc1S(=O)(=O)N1CCCCCC1 the results were SENP8 block-1 7.8, SENP8 block-2 10.0, TRAIL sens C8 3.2, SENP7 inh 1.3 and SENP6 block 9.9.
Screening CCOC(=O)N1CCN(C(=O)c2cc(-c3ccncc3)nc3ccccc23)CC1 returned SENP8 block-1 9.1, SENP8 block-2 -7.2, TRAIL sens C8 27.6, SENP7 inh 1.0 and SENP6 block 2.4.
`CCN(CC)CC(=O)Nc1ccc2c(c1)N(C(=O)CN(CC)CC)c1ccccc1CC2` gave PPC-1+TRAIL kill 11.8, SENP8 block-1 39.6*, SENP8 block-2 3.9, TRAIL sens C8 -3.7, SENP7 inh 6.5, SENP6 block 7.4 and SENP8 inh conf 55.3*.
`COc1ccc(NC(=O)COc2nsnc2N2CCOCC2)c(OC)c1` gave SENP8 block-1 20.3, SENP8 block-2 -9.9, TRAIL sens C8 -19.4, SENP7 inh -15.6 and SENP6 block -1.0.
`CC(C)(C)C(=O)NC(=S)Nc1ccc(S(=O)(=O)Nc2nccs2)cc1` gave PPC-1+TRAIL kill -2.0, SENP8 block-1 3.3, SENP8 block-2 1.8, TRAIL sens C8 4.2, SENP7 inh 3.9 and SENP6 block -6.0.
CN(CC(=O)Nc1cccc(F)c1)CC(=O)Nc1ccccc1[N+](=O)[O-] was read as PPC-1+TRAIL kill 24.5, SENP8 block-1 10.4, SENP8 block-2 -1.7, TRAIL sens C8 0.7, SENP7 inh -2.5 and SENP6 block 13.5.
For CCC(C)C(NC(N)=O)C(=O)Nc1ccc(OCc2ccccc2)cc1 (stereo unspecified) the results were PPC-1+TRAIL kill 3.1, SENP8 block-1 48.6*, SENP8 block-2 2.5, TRAIL sens C8 -22.9, SENP7 inh 7.6, SENP6 block -0.1 and SENP8 inh conf 20.0.
